# Reference: PubChem BioAssay (NCI)
# Compounds without any hit were thinned out: in the full panel of roughly 83,000, 20% have a hit.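 Testing used 96-well plates and a 48-hour single-concentration exposure. Example: -40 means 40% of the starting cells died.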 Unmarked numbers belong to inactive results. Activity calls are given as the source filed them. How the source made its calls: active means growth percent below 10; inactive means the rest.
# Experiments:
# Test in all cases: NCI-60 one-dose screen, 48 h (100 = growth as untreated, 0 = no growth, -100 = all killed)
# Conditions in all cases: 10 µM
# SK-MEL-2 melanoma = test system: SK-MEL-2 melanoma
# SN12C renal = test system: SN12C renal
# UO-31 renal = test system: UO-31 renal
# TK-10 renal = test system: TK-10 renal
# ACHN renal = test system: ACHN renal
# CAKI-1 renal = test system: CAKI-1 renal
# A498 renal = test system: A498 renal
# CCRF-CEM leukemia = test system: CCRF-CEM leukemia
# MOLT-4 leukemia = test system: MOLT-4 leukemia
Compound,growth (SK-MEL-2 melanoma),growth (SN12C renal),growth (UO-31 renal),growth (TK-10 renal),growth (ACHN renal),growth (CAKI-1 renal),growth (A498 renal),growth (CCRF-CEM leukemia),growth (MOLT-4 leukemia)
CCCc1c(C)nc2scc(-c3ccc(Cl)cc3)n2c1=O,95.1%,96.3%,73%,102%,95.3%,96.6%,98.2%,95%,87.1%
COc1ccc(C2C=C(c3ccc(Cl)cc3)N=C3SC=CN32)c(Br)c1 (stereo not drawn),85.3%,67.6%,84.3%,83.5%,67.7%,54.1%,89.7%,71.7%,53.1%
O=C(Nc1ccc(OS(=O)(=O)Cc2ccccc2)cc1)C12CC3CC(CC(C3)C1)C2,102%,88.3%,78.4%,112%,99.8%,84.2%,83.1%,85.2%,41.5%
CC(C)OCc1cc(CN2CCN(c3cccc(Cl)c3)CC2)c(O)c2ncccc12,-59.1% (active),-4.06% (active),-6.8% (active),5.04% (active),10.1%,-49.9% (active),-62.7% (active),-13.4% (active),-48.6% (active)
CCc1nn2c(-c3cc(OC)c(OC)c(OC)c3)c(-c3cc(OC)c(OC)c(OC)c3)nc2s1,44.5%,85.9%,81.7%,73%,74%,71.4%,88.6%,80.8%,95.9%
COc1cc(C2CC(=O)Nc3c2c(C)nn3-c2nc3ccccc3[nH]2)cc(OC)c1O (stereo not drawn),-7.45% (active),81.2%,8.39% (active),37.2%,31.1%,78.9%,22.5%,0.819% (active),-36% (active)
O=C(OCc1ncc(-c2ccc(C(F)(F)F)cc2)c(NC2CCCCCC2)n1)c1c(F)c(F)c(F)c(F)c1F,54.6%,54.1%,28.3%,63.2%,27.8%,89.6%,102%,15.7%,79.1%
CCOC(=O)CSC(=S)SCC(=O)OCC,96.7%,106%,102%,132%,109%,103%,121%,85.1%,96.6%
CC1(C)Cc2c(cn(Cc3ccccc3)c2-c2ccccc2)-c2oncc21,102%,97%,89.7%,106%,99.9%,79.8%,126%,94.2%,86.1%
Cc1ncc([N+](=O)[O-])n1CCOc1ccc(C(=O)/C=C/c2ccc(C(F)(F)F)cc2)cc1,81%,77.9%,40.6%,72.4%,80.7%,81.3%,74.5%,27.5%,28.3%
O=C/C=C/c1ccc([N+](=O)[O-])cc1Cl,94.2%,97.5%,74.5%,139%,115%,107%,117%,42.6%,86.6%
Cc1cc(C)c2c(Nc3ncnc4c3sc3nc(C)cc(C)c34)n[nH]c2n1,114%,99.3%,90.9%,104%,93.6%,101%,92.3%,95.3%,94.1%
COc1ccc(/C(CS(=O)(=O)c2ccccc2)=N\O)cc1,113%,96.9%,104%,92.5%,109%,101%,102%,96.3%,98.4%
Cc1ccc([P+](Cc2ccccc2)(c2ccccc2)c2ccccc2)cc1,-29.1% (active),19.3%,68.7%,12.3%,60.6%,76.7%,23%,13.6%,6.83% (active)
CCNC1(NC#N)CCCCC1,157%,100%,90.9%,141%,111%,96.3%,98.3%,102%,108%
CCOCC[P+](c1ccccc1)(c1ccccc1)c1ccccc1,51.2%,59%,75.9%,57.3%,94.2%,85.5%,72%,34.7%,47.6%
COc1cc(-c2cc(/C=C/C(C)=O)[nH]n2)cc(OC)c1OC,87.2%,67.5%,52.4%,73.8%,78.7%,55.2%,90.7%,20%,71.2%
Nc1ncc(-c2ccc(C(F)(F)F)cc2)c(NC2CCCCCC2)n1,0.455% (active),29.9%,23.6%,36.9%,16.4%,55.8%,58.8%,31.1%,57.5%
COc1cc([C@@H]2c3cc4c(cc3[C@H](SC(=N)N)[C@H]3COC(=O)[C@H]23)OCO4)cc(OC)c1OC,30.8%,27.3%,29.3%,72.4%,26.3%,5.13% (active),48.2%,4.96% (active),26%
Cc1cc(C)c(C(=O)OC(C)CNC2CCCCC2)c(C)c1 (stereo not drawn),95%,100%,68.6%,92%,97.8%,97%,92.1%,89.7%,84.7%

Compound,growth (SK-MEL-2 melanoma),growth (SN12C renal),growth (UO-31 renal),growth (TK-10 renal),growth (ACHN renal),growth (CAKI-1 renal),growth (A498 renal),growth (CCRF-CEM leukemia),growth (MOLT-4 leukemia)
CC1=CC2OC34COC3CC(OC(=O)C(F)(F)F)C4(C)C2(C)CC1 (stereo not drawn),104%,98.4%,99.5%,101%,98.4%,102%,79.6%,101%,113%
Oc1ccc(/C=N\Nc2ccccn2)c(O)c1,46.3%,24.1%,-19.7% (active),61.6%,7.03% (active),-15.3% (active),70.7%,8.18% (active),11.2%
COc1ccc(C2C=C(c3ccc(Cl)c(Cl)c3)N=C3SC(C)=CN32)cc1 (stereo not drawn),94.8%,99.6%,77.5%,92.8%,103%,95.7%,91%,82.8%,79.5%
O=C1/C(=C/c2ccc(O)cc2)Cc2ccc(Cl)cc21,93%,77.8%,45.2%,127%,80%,68.3%,121%,67.7%,70.3%
Cn1c([N+](=O)[O-])cnc1/C=C1\Oc2ccc(Br)cc2C1=O,-49% (active),-2.34% (active),-38.4% (active),-33.3% (active),-41.6% (active),-21.6% (active),-29.7% (active),5.39% (active),-14.1% (active)
COc1ccc(-c2cc(=O)n(-c3nc4ccccc4[nH]3)[nH]2)cc1OC,51%,75%,56.1%,93.9%,57.6%,38.7%,30.9%,-4.05% (active),-32% (active)
COc1c(-c2c3sc(=O)[nH]c3nc3c2c(=O)[nH]n3C(C)C)cc2c(c1OC)OCO2,85.3%,95.5%,78.9%,98.7%,91.4%,93.3%,57.2%,95%,94.5%
CCCCCCCCCCCC(c1ccccc1)N(C)C (stereo not drawn),116%,90.7%,68.9%,134%,92.5%,93.2%,71.2%,69.1%,82.1%
Cc1ccc(-n2nnc3c(sc4ccccc43)c2=O)cc1,83%,76.7%,9.98% (active),56.7%,15.2%,48.7%,102%,76.3%,90.6%
COc1cc(C(=O)n2nc(N)c3c(C)cc(C)nc32)cc(OC)c1OC,30.3%,79.8%,84.7%,98.3%,91.9%,76.7%,60.2%,57.6%,36%
COc1ccc(-c2nc(NC(=O)CS(=O)(=O)c3ccc(F)cc3)sc2C)cc1,72.7%,55.5%,26.8%,98.4%,73.5%,51.8%,93.6%,21.2%,35.5%
COc1cc(-c2cc(-c3cc(OC)c(OC)c(OC)c3)nc3nc(N)[nH]c(=O)c23)ccc1Oc1ccnc2cc(Cl)ccc12,29.2%,31.3%,46.3%,92.9%,48.4%,38.7%,84.9%,18.2%,17.7%
COc1ccc(OC)c([N+](=O)[O-])c1C=O,136%,101%,-43.3% (active),154%,92.5%,72.2%,59.2%,41.4%,66.8%
Cc1nc2sccn2c1-c1csc(Nc2cccc(Cl)c2C)n1,43.8%,59.4%,51.2%,54.6%,60.3%,51.4%,,47.1%,40.2%
Cn1cnc([N+](=O)[O-])c1/C=C1\Oc2ccc(Cl)cc2C1=O,82.2%,98.9%,48.3%,98.2%,79.4%,,98.4%,33.7%,49.3%
N#Cc1cnc2ccc(NCc3cnc[nH]3)cc2c1Nc1ccc(F)c(Cl)c1,32.5%,46.5%,51.5%,11.8%,24.6%,43.6%,,71.3%,79.6%
COc1cc(-c2nc(-c3nnc(-c4cccnc4)o3)c3ccccn23)cc(OC)c1OC,111%,99.6%,74.9%,109%,99%,104%,83%,,93.7%
O=[N+]([O-])C1CC2C=CC1C2 (stereo not drawn),92.8%,102%,80.8%,112%,106%,95.1%,78.2%,,96.1%
Cc1nnc2c3nnc(-c4ccc(Cl)cc4)n3c3ccccc3n12,99.9%,97.7%,72.4%,92%,101%,93.2%,94.3%,90.3%,89.9%
COc1ccccc1CNCCCN1C(=O)c2ccc3c4c(ccc(c24)C1=O)C(=O)N(CCCNCCNCCCN)C3=O,24.9%,1.16% (active),77.3%,60.6%,51.5%,87.8%,60.9%,,1.36% (active)

Compound,growth (SK-MEL-2 melanoma),growth (SN12C renal),growth (UO-31 renal),growth (TK-10 renal),growth (ACHN renal),growth (CAKI-1 renal),growth (A498 renal),growth (CCRF-CEM leukemia),growth (MOLT-4 leukemia)
COc1cccc(-c2nnc(COc3ccc(-c4nc5ccc(C)cc5[nH]4)cc3OC)o2)c1,98.8%,72.6%,88.2%,102%,25.9%,94.4%,,2.49% (active),25.6%
O=C(COc1ccc(-c2nc3ccccc3[nH]2)cc1)N=Nc1c(O)[nH]c2ccccc12,113%,91.7%,93.4%,128%,98.7%,99.2%,,4.95% (active),91.8%
c1ccc(OCCC[P+](c2ccccc2)(c2ccccc2)c2ccccc2)cc1,-11.5% (active),10.4%,63.8%,18.1%,66%,76.6%,,1.67% (active),0.0403% (active)
Cc1ccccc1C1=N[C@@H](Cc2ccccc2)C(=O)c2c(nc3ccccn23)N1,115%,107%,80.6%,138%,94.5%,88.9%,98.2%,105%,111%
O=C(NCCCl)c1cc(Cl)cc(Cl)c1,117%,97%,84%,117%,107%,96.8%,80.9%,97.2%,105%
N/C(=N\O)c1cn(C2OC(CO)C(O)C2O)c2ncnc(N)c12 (stereo not drawn),-41.5% (active),3.58% (active),10% (active),-0.402% (active),11.6%,,-56.3% (active),-10.4% (active),-27.7% (active)
FC(F)(F)c1ccc(-c2cnc(Cl)nc2NC2CCCCCC2)cc1,-4.24% (active),18.2%,23.5%,32.1%,5.68% (active),67.5%,,26.3%,85.1%
CN(C)CCCN(Cc1ccccc1O)C(=S)Nc1ccc(Cl)cc1,112%,98.2%,78.8%,104%,95%,99.7%,,109%,106%
C/C(=N\NC(N)=S)C(C)(C)O,98.5%,87.1%,68.9%,126%,90.2%,89.6%,91.7%,,44.9%
CCCCC(=O)N(c1ccc(Nc2c3ccccc3nc3cc([N+](=O)[O-])ccc23)cc1)S(C)(=O)=O,109%,69.3%,36.7%,95.8%,43.1%,59.9%,,33.2%,22.8%
COc1cc(C2c3cc4c(cc3C(O)C(CO)C2CO)OCO4)cc(OC)c1OC (stereo not drawn),32.2%,46.1%,13.4%,46.7%,53.9%,,-0.141% (active),15.6%,16.8%
CCCCCCCCCCCC(=O)NCCCN(C)C,92.2%,86.6%,85%,96%,99.9%,83.4%,72.2%,65%,88.9%
CCCCCCCC/C=C/CCCCCCCCC1=NCCN1CCO,95.1%,64.1%,38.5%,124%,58.7%,,84.7%,19.7%,34.3%
O=c1oc2cc(OS(=O)(=O)C3CC3)ccc2c2c1CCCCCC2,103%,82.8%,83.4%,121%,82.1%,79.4%,,64.4%,65.6%
CC(C)C[C@H](NC(=O)CCn1ccc2ccccc2c1=O)B(O)O,63.8%,63.7%,57.3%,12.8%,28.6%,45.6%,,12%,5.52% (active)
COc1ccc(-c2ccccc2)cc1C(=O)c1ccc(-c2ccccc2)cc1,58.9%,96.6%,60.6%,88.3%,105%,52.2%,93.6%,,65.9%
COc1ccc2nc(-c3ccccc3)cc(C(C)=O)c2c1,96.6%,94.9%,73.8%,89.7%,97.7%,87.9%,74.8%,91.2%,73.1%
Cc1cccc2c(Nc3ccc(NS(C)(=O)=O)cc3)c3ccc([N+](=O)[O-])cc3nc12,-19.1% (active),7.61% (active),10.5%,20.7%,-11.4% (active),6.69% (active),,-9.83% (active),-5.36% (active)
CCOC(=O)c1c(C)n(-c2ccc(Cl)cc2)c2ccc(OC(=O)/C=C/c3ccccc3)cc12,64.2%,86.6%,83.1%,96%,98.7%,103%,,75.1%,69.8%
COc1cccc2c1O/C(=C\c1ccc([N+](=O)[O-])s1)C2=O,43.3%,70.1%,-0.107% (active),73.6%,67.5%,90.9%,,43.6%,75.5%
